Measured values as given in PubChem BioAssay.
For part of these data: Results with a measured potency or affinity are listed apart. Activity calls are given as the source filed them.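 The calls were made as follows, unless noted: active = primary screen hit whose fluorescence ratio, in both repeats, exceeds the weak agonist control mean by 3 SD; inactive = the rest.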

Assays:
[1] = tested on: TRPC4 beta (transient receptor potential cation channel C4), mouse; test: activators of mouse TRPC4 channel, confirmation, cell-based, Fluo4 calcium, HEK293 TRPC4beta/mu-opioid, duplicates, 10 µM (AID 2426;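 active = fluorescence ratio normalized to control raised more than 50% in primary screen plus both repeat runs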); conditions: Fluo4 calcium fluorescence, at 10 µM; active compounds read high
[2] = tested on: transient receptor potential cation channel C4 beta (TRPC4), mouse; test: activators of mouse TRPC4 channel, confirmation, cell-based, second round, Fluo4, HEK293 TRPC4beta/mu-opioid, 1 µM (AID 2461;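 active = primary screen active and over 50% activation in each of two duplicate runs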); conditions: Fluo4 calcium fluorescence, at 1 µM; active compounds read high
[3] = tested on: TRPC4 (transient receptor potential cation channel C4 beta), mouse; test: positive allosteric modulators of mouse TRPC4, confirmation, cell-based, second round, Fluo-4, HEK293 TRPC4beta/mu-opioid, 1 µM (AID 2554); conditions: DAMGO EC20, Fluo-4 calcium flux, at 1 µM; active compounds read high
[4] = tested on: TRPC4 beta (transient receptor potential cation channel C4), mouse; test: positive allosteric modulators of mouse TRPC4, confirmation, cell-based, Fluo-4, HEK293 TRPC4beta/mu-opioid (AID 2555;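 active = primary screen hit whose calcium fluorescence ratio, in both repeats, exceeds the weak agonist control mean by 3 SD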); conditions: DAMGO EC20, Fluo-4 calcium flux, at 10 µM; active compounds read high
[5] = biological target: Short transient receptor potential channel 4 (Mus musculus) (UniProt Q9QUQ5); test: inhibitors of mouse TRPC4 channel, confirmation, cell-based, Fluo4, HEK293 TRPC4beta/mu-opioid (AID 2636;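 active = calcium signal cut by more than 3 SD below the full-agonist control yet still positive, in both repeats and the earlier primary screen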); conditions: DAMGO, Fluo4 calcium flux, at 10 µM; active compounds read high
Chain of Short transient receptor potential channel 4 (Mus musculus) (Q9QUQ5 whole entry, looked up): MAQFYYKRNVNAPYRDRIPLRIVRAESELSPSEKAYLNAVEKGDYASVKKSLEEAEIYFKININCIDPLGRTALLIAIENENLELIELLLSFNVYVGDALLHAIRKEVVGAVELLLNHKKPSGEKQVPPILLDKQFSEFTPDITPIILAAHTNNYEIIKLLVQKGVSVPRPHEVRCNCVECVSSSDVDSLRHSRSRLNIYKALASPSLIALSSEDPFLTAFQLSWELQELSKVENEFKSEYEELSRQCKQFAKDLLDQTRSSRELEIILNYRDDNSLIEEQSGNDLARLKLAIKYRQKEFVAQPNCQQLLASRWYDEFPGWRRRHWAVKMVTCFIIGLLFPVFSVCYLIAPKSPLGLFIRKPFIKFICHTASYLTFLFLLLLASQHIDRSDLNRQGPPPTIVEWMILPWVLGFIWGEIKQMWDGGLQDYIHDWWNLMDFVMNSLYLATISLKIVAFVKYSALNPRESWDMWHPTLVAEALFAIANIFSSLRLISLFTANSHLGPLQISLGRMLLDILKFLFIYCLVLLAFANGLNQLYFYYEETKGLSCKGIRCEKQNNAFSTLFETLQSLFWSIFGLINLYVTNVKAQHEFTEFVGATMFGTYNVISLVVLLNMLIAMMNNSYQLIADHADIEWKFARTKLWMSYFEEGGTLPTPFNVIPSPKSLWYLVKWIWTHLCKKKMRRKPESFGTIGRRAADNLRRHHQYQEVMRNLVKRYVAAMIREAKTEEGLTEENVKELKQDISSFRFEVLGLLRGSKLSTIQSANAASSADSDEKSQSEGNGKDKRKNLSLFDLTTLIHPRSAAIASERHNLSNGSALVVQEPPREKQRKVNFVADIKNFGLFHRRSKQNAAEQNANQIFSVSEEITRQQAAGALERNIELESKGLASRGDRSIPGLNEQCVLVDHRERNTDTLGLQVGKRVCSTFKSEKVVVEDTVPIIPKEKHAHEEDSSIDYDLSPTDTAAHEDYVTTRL

[6] = biological target: Short transient receptor potential channel 4 (Mus musculus) (UniProt Q9QUQ5); test: inhibitors of mouse TRPC4 channel, confirmation, cell-based, second round, Fluo4, HEK293 TRPC4beta/mu-opioid, 1 µM (AID 2637;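 active = calcium signal ratio cut to more than 3 SD under the fully stimulated control mean yet still positive, in both repeats and the primary screen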); conditions: Fluo4 calcium flux, DAMGO, at 1 µM; active compounds read high
[7] = biological target: Short transient receptor potential channel 4 (Mus musculus) (UniProt Q9QUQ5); test: mouse TRPC4 channel activators, dose response, cell-based, HEK293 TRPC4/mu-opioid, Fluo-4 calcium (AID 434937;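 active = primary screen activator hit with a dose response curve and TRPC4 channel activation at any tested dose; inactive = no activation, no dose response, or not a primary hit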)
[8] = biological target: Short transient receptor potential channel 4 (Mus musculus) (UniProt Q9QUQ5); test: TRPC4 positive allosteric modulators, dose response, cell-based, HEK293 TRPC4/mu-opioid, Fluo-4 calcium, EC20 DAMGO (AID 434941;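 active = earlier screen potentiator hit that boosts the TRPC4 ion channel at some dose, with a dose response; inactive = no potentiation, no dose response, or not a prior hit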;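 also: calcium entry triggered by an EC20 dose of DAMGO at the co-expressed mu-opioid receptor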)
[9] = biological target: Short transient receptor potential channel 4 (Mus musculus) (UniProt Q9QUQ5); test: mouse TRPC4 channel inhibitors, dose response, cell-based, HEK293 TRPC4/mu-opioid, Fluo-4 calcium (AID 434942;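 active = primary screen inhibitor hit that blocks the TRPC4 channel at some tested dose, yielding a dose curve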)
[10] = biological target: Short transient receptor potential channel 6 (Mus musculus) (UniProt Q61143); test: inhibition of mouse TRPC6 channel, confirmation, selectivity assay for TRPC4 inhibitor project, cell-based, HEK293, membrane potential dye, duplicate (AID 434948;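 active = active in primary screen and both duplicates, each dropping signal beyond three positive-control SD with fluorescence still positive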); conditions: HEK293 TRPC6, membrane potential dye fluorescence, at 10 µM, stimulated with maximal-effect acetylcholine; active compounds read high
Chain of Short transient receptor potential channel 6 (Mus musculus) (Q61143 whole entry, looked up): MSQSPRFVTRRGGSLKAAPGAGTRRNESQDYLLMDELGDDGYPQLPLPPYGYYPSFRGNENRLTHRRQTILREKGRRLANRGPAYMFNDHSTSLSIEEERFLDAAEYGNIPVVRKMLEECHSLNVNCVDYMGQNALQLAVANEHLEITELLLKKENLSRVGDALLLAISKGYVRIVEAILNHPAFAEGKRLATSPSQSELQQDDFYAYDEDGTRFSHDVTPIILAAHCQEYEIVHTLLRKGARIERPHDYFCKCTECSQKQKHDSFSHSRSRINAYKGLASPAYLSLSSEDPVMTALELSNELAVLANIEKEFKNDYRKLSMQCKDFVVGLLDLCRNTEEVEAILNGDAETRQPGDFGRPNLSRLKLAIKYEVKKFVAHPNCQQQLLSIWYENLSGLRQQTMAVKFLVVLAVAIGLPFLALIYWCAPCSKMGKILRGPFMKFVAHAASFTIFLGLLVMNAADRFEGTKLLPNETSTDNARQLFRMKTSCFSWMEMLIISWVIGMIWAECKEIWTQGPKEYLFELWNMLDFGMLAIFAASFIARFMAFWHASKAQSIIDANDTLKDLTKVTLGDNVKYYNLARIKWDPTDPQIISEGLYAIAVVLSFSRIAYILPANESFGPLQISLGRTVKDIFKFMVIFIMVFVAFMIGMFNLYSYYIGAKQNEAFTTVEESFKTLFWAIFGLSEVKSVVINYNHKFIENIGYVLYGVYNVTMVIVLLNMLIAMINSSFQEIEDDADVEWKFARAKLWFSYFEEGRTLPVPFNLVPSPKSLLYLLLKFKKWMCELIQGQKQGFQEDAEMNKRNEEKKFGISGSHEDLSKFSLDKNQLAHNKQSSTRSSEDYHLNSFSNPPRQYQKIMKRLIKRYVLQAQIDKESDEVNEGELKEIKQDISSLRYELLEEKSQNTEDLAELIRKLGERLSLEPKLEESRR

[11] = biological target: Short transient receptor potential channel 6 (Mus musculus) (UniProt Q61143); test: activation of mouse TRPC6 channel, confirmation, selectivity assay for TRPC4 activator project, cell-based, HEK293, membrane potential dye, duplicate (AID 434950;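 active = membrane potential signal rise above negative control mean plus 3 SD in both duplicates, also active in the earlier TRPC4 screen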;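 as to activation: 0% = buffer only wells and 100% = acetylcholine maximal-effect wells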); conditions: HEK293 TRPC6, membrane potential fluorescence, at 10 µM; active compounds read high
[12] = biological target: Short transient receptor potential channel 6 (Mus musculus) (UniProt Q61143); test: TRPC6 potentiation by TRPC4 potentiator hits, confirmation, selectivity assay for TRPC4 potentiator project, HEK293 cells, membrane potential dye, duplicate (AID 434952;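 active = compound raising the membrane signal above positive-control mean plus 3 SD in both repeats, and a primary screen hit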); conditions: HEK293 TRPC6, membrane potential dye fluorescence, at 10 µM, maximal acetylcholine added after compound; active compounds read high
[13] = biological target: Short transient receptor potential channel 4 (Mus musculus) (UniProt Q9QUQ5); test: calcium flux activators in TRPC4/5HT1a cells, counter-screen for TRPC4 activator project, cell-based, second counter screen, HEK293 TRPC4/5HT1a, Fluo-4 (AID 434977;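 active = calcium signal rise above buffer-control mean plus 5 SD in both duplicates, and also a hit in the primary screen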); conditions: Fluo-4 calcium flux, at 10 µM; active compounds read high
[14] = calcium flux inhibitors in TRPC4/5HT1a cells, confirmation, counter-screen for TRPC4 inhibitor project, cell-based, second counter screen, HEK293 TRPC4/5HT1a, Fluo-4 (AID 434978;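 active = primary screen active whose calcium signal fell more than 3 SD beyond the full-serotonin control mean in both duplicate plates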;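 also: serotonin given first at submaximal then at maximal dose after compound preincubation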); conditions: Fluo-4 calcium flux, at 10 µM, serotonin added to trigger calcium flux; active compounds read high
[15] = tested on: TRPC4 (mouse), co-expressed with 5HT1a in HEK293; test: calcium flux potentiators in TRPC4/5HT1a cells, confirmation, counter-screen for TRPC4 potentiator project, cell-based, second counter screen, HEK293 TRPC4/5HT1a, Fluo-4 (AID 434979;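 active = signal rise over 3 SD above mean of control wells given weak agonist, in both repeats and first screen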); conditions: Fluo-4 calcium flux, at 10 µM, serotonin added at its EC20 dose; active compounds read high
[16] = calcium flux activation in mu-opioid HEK293 cells, confirmation, counter-screen for TRPC4 activator project, cell-based, HEK293 mu-opioid receptor line (AID 449723;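 active = hit in primary screen, with calcium signal over 5 SD above buffer well mean in both duplicates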;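 also: counter screen cells carry the mu-opioid receptor alone and lack TRPC4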); conditions: Fluo-4 calcium fluorescence, at 10 µM; active compounds read high
[17] = calcium flux enhancement in mu-opioid HEK293 cells, confirmation, counter-screen for TRPC4 allosteric potentiator project, cell-based, HEK293 mu-opioid receptor line (AID 449724;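 active = calcium signal rise more than 3 SD above the low-dose agonist control mean, in both duplicate plates and the primary screen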); conditions: Fluo-4 calcium flux, at 10 µM, compound added before EC20 DAMGO stimulus; active compounds read high

O=C(COC(=O)c1nc(Cl)ccc1Cl)c1ccccc1Cl
inactive: outcome [1] | outcome [2] | outcome [3] | outcome [4] | outcome [5] | outcome [6] | outcome [7] | outcome [8] | outcome [9] | outcome [10] | outcome [11] | outcome [12] | outcome [13] | outcome [14] | outcome [15] | outcome [16] | outcome [17]

c1ccc(Nc2ncnc3sc4c(c23)CCC4)cc1
inactive: outcome [1] | outcome [2] | outcome [3] | outcome [4] | outcome [5] | outcome [6] | outcome [7] | outcome [8] | outcome [9] | outcome [10] | outcome [12] | outcome [13] | outcome [14] | outcome [15] | outcome [16] | outcome [17]
active: activation [11] 30%

Cc1cc(NC(=O)CCN2CCN(Cc3ccccc3)CC2)ccc1Br
inactive: outcome [1] | outcome [2] | outcome [4] | outcome [5] | outcome [6] | outcome [7] | outcome [8] | outcome [9] | outcome [10] | outcome [11] | outcome [12] | outcome [13] | outcome [14] | outcome [15] | outcome [16] | outcome [17]
active: potentiation [3] 18%

CCOc1ccc(Nc2nc(Cc3nnc(SCC(=O)c4ccc(C)cc4)o3)cs2)cc1
active: potentiation [15] 8.2%
inactive: outcome [1] | outcome [2] | outcome [3] | outcome [4] | outcome [5] | outcome [6] | outcome [7] | outcome [8] | outcome [9] | outcome [10] | outcome [11] | outcome [12] | outcome [13] | outcome [14] | outcome [16] | outcome [17]

CCc1cc2c(SCC(=O)N(C)C3CCS(=O)(=O)C3)ncnc2s1 (stereo not given)
active: potentiation [4] 35% | potentiation [15] 42.5%
inactive: outcome [1] | outcome [2] | outcome [3] | outcome [5] | outcome [6] | outcome [7] | outcome [8] | outcome [9] | outcome [10] | outcome [11] | outcome [12] | outcome [13] | outcome [14] | outcome [16] | outcome [17]

CCCn1c(NCc2cc(OC)ccc2OC)nc2ccccc21
inactive: outcome [1] | outcome [2] | outcome [3] | outcome [4] | outcome [5] | outcome [6] | outcome [7] | outcome [8] | outcome [9] | outcome [10] | outcome [11] | outcome [12] | outcome [13] | outcome [14] | outcome [15] | outcome [16] | outcome [17]

COc1cccc(C(=O)Oc2ccc(/C=N/Nc3ccc(C(=O)O)cc3)cc2OC)c1
inactive: outcome [1] | outcome [2] | outcome [3] | outcome [4] | outcome [5] | outcome [6] | outcome [7] | outcome [8] | outcome [9] | outcome [10] | outcome [11] | outcome [12] | outcome [13] | outcome [14] | outcome [15] | outcome [16] | outcome [17]

Cc1cc(OCCN2CCCCC2)nc2ccccc12
active: potentiation [15] 13.7%
inactive: outcome [1] | outcome [2] | outcome [3] | outcome [4] | outcome [5] | outcome [6] | outcome [7] | outcome [8] | outcome [9] | outcome [10] | outcome [11] | outcome [12] | outcome [13] | outcome [14] | outcome [16] | outcome [17]

O=c1c2ccccc2nc(SCc2nc3ccccc3s2)n1CCCO
inactive: outcome [1] | outcome [2] | outcome [3] | outcome [4] | outcome [5] | outcome [6] | outcome [7] | outcome [8] | outcome [9] | outcome [10] | outcome [11] | outcome [12] | outcome [13] | outcome [14] | outcome [15] | outcome [16] | outcome [17]

CC1CCCCC1NC(=O)c1cc2ccccc2o1 (stereo not given)
inactive: outcome [1] | outcome [2] | outcome [3] | outcome [5] | outcome [6] | outcome [7] | outcome [8] | outcome [9] | outcome [10] | outcome [11] | outcome [12] | outcome [13] | outcome [14] | outcome [16] | outcome [17]
active: potentiation [4] 46% | potentiation [15] 42.2%

COc1ccc(-n2cc(CNCc3cnc4ccccn34)c(-c3cccc(F)c3)n2)cc1
inactive: outcome [1] | outcome [2] | outcome [3] | outcome [4] | outcome [5] | outcome [6] | outcome [7] | outcome [8] | outcome [9] | outcome [10] | outcome [11] | outcome [12] | outcome [13] | outcome [14] | outcome [15] | outcome [16] | outcome [17]

O=C(OCC(=O)N1CCOCC1)c1cccc(S(=O)(=O)N2CCCc3ccccc32)c1
inactive: outcome [1] | outcome [2] | outcome [3] | outcome [4] | outcome [5] | outcome [6] | outcome [7] | outcome [8] | outcome [9] | outcome [10] | outcome [11] | outcome [12] | outcome [13] | outcome [14] | outcome [16] | outcome [17]
active: potentiation [15] 10.2%

CCOC(=O)C1CCCN(C(=O)CCCn2nnnc2CN2CCOCC2)C1 (stereo not given)
inactive: outcome [1] | outcome [2] | outcome [3] | outcome [4] | outcome [5] | outcome [6] | outcome [7] | outcome [8] | outcome [9] | outcome [10] | outcome [11] | outcome [12] | outcome [13] | outcome [14] | outcome [16] | outcome [17]
active: potentiation [15] 13.4%

OC1(c2ccc(Cl)cc2)CN(c2ccccc2)C2=[N+]1CCS2 (stereo not given)
active: activation [11] 38%
inactive: outcome [1] | outcome [2] | outcome [3] | outcome [4] | outcome [5] | outcome [6] | outcome [7] | outcome [8] | outcome [9] | outcome [10] | outcome [12] | outcome [13] | outcome [14] | outcome [15] | outcome [16] | outcome [17]

CCOC(=O)CC(NC(=O)c1cc2cc(Cl)cc(Cl)c2oc1=O)c1cccc([N+](=O)[O-])c1 (stereo not given)
inactive: outcome [1] | outcome [2] | outcome [3] | outcome [5] | outcome [6] | outcome [7] | outcome [8] | outcome [9] | outcome [10] | outcome [11] | outcome [12] | outcome [13] | outcome [14] | outcome [15] | outcome [16] | outcome [17]
active: potentiation [4] 35%
